{"source": "PubChem BioAssay AID651813", "about": "(National Center for Advancing Translational Sciences (NCATS), 2012)", "note": "The campaign covered roughly 2,100 compounds. About 1,100 (52%) were called active. Not shown: some 27% with an inconclusive outcome. Calls come from the whole dose curve; as a rule, active = well fitted inhibition curve with a large enough effect; inconclusive = small, poorly fitted or top-dose-only effect; inactive = no such curve, though single readings can be large or run the other way. So high a share suggests a set chosen from earlier hits. Some of the results follow. Potency is the fitted concentration of half-maximal effect.", "data": [{"target": "DNA dC->dU-editing enzyme APOBEC-3G (Homo sapiens) (UniProt Q9HC16)", "sequence (Q9HC16 whole entry, looked up)": "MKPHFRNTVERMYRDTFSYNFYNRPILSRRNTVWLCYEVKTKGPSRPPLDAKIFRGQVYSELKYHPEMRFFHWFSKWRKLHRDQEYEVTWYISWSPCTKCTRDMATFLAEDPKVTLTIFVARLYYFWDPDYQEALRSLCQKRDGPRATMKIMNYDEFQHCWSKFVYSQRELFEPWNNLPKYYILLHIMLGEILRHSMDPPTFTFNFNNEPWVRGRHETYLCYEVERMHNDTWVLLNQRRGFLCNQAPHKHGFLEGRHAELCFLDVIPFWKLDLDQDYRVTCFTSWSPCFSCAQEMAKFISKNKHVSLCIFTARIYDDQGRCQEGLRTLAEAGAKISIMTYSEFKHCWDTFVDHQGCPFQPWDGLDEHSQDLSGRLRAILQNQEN", "experiment": "qHTS for inhibitors of Vif-A3G interactions: Cherry picks counterscreen;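 note: hits raise yellow fluorescence by blocking Vif-driven A3G-eYFP degradation; nearly all actives have a fitted effect of over 70% in size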;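 for max response: max response given as percent of control signal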", "details": "HeLa A3G-eYFP + Vif (tagged APOBEC3G with the HIV-1 protein that degrades it), eYFP fluorescence, 24 h", "in_short": "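HeLa cells stably expressing A3G-eYFP and Vif were treated for 24 h at 37 deg C with compounds at several concentrations; yellow fluorescence (Ex 488 nm, Em 500-530 nm) read by Acumen Explorer, MG132 as positive control.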", "values": [{"smiles": "CCOC(=O)COn1c(=O)c(-c2ccc(Br)cc2)[n+]([O-])c2ccccc21", "max response": "4.24% (inactive)"}, {"smiles": "CCOC(=O)N1CCN(C(=O)c2[nH]c(C(F)(F)F)nc2-c2ccccc2)CC1", "Potency": "15.8 µM (active)"}, {"smiles": "Oc1sc(C=Nc2ccc(F)cc2)c2ccccc12", "Potency": "8.2 µM (active)"}, {"smiles": "Cc1cc(C)c(N2C(=O)CC(Sc3ccccc3N)C2=O)c(C)c1", "note": "(stereo unspecified)", "Potency": "17.7 µM (active)"}, {"smiles": "O=C1C=C(Nc2ccc(Cl)cc2Cl)CC(c2ccco2)C1", "note": "(stereo unspecified)", "Potency": "5.59 µM (active)"}, {"smiles": "COc1cc(Cn2c3ccc(NC(=O)CCc4ccccc4)cc3c(=O)n2C)ccc1F", "Potency": "3.53 µM (active)"}, {"smiles": "COc1cccc(C(=O)c2sc3nc(-c4ccccc4)cc(C(F)(F)F)c3c2N)c1", "Potency": "0.92 µM (active)"}, {"smiles": "Cc1ccccc1/C=C\\c1nc2ccccc2c(=O)[nH]1", "Potency": "11.2 µM (active)"}, {"smiles": "O=C(NC1C/C(=N/O)c2cc3c(cc21)OCO3)C(F)(F)F", "note": "(stereo unspecified)", "max response": "-1.11% (inactive)"}, {"smiles": "O=S(=O)(Nc1nc2ccccc2nc1Nc1cccc(S(=O)(=O)N2CCCCC2)c1)c1ccccc1", "Potency": "20.6 µM (active)"}, {"smiles": "CCS(=O)(=O)C1=NN2C(=N)/C(=C\\c3ccc(SCc4ccco4)o3)C(=O)N=C2S1", "max response": "2.81% (inactive)"}, {"smiles": "COc1ccc(-c2ccnc(-c3ccc(O)cc3)n2)cc1", "Potency": "1.58 µM (active)"}, {"smiles": "CN(C)c1ccc(/C=C2\\Oc3ccc(C#Cc4cccc(N)c4)cc3C2=O)cc1", "Potency": "17.7 µM (active)"}, {"smiles": "O=C(/C=C/c1ccco1)N1CCc2ccccc21", "max response": "-19.9% (inactive)"}, {"smiles": "CCCOc1ccc(N)cc1N", "max response": "-27.6% (inactive)"}, {"smiles": "Cc1ccccc1NCC(=O)N=Nc1c(O)[nH]c2ccc([N+](=O)[O-])cc12", "max response": "-0.0304% (inactive)"}, {"smiles": "Cc1ccc(C(=O)CSc2nc(-c3ccccc3)ccc2C#N)cc1", "Potency": "10.3 µM (active)"}, {"smiles": "Cc1ccc(C2C(C(=O)c3cccs3)=C(O)C(=O)N2c2nnc(C)s2)cc1", "note": "(stereo unspecified)", "Potency": "19.8 µM (active)"}, {"smiles": "CCCn1c(C2CCCN2c2nc(-c3cccc(Br)c3)cs2)nc2ccccc21", "note": "(stereo unspecified)", "max response": "-7.22% (inactive)"}, {"smiles": "CCCCN1C(=O)C2Cc3c([nH]c4ccccc34)CN2C1=S", "note": "(stereo unspecified)", "Potency": "15.8 µM (active)"}, {"smiles": "Cc1c(=O)n(OCc2ccc(Cl)cc2)c2ccccc2[n+]1[O-]", "max response": "-2.47% (inactive)"}, {"smiles": "Cc1cc(N/N=C/c2ccc(O)cc2O)nc(-n2nc(C)cc2C)n1", "max response": "2.12% (inactive)"}, {"smiles": "CN(C)c1ccc(/C=C/c2ccnc3ccccc23)cc1C=O", "Potency": "5.17 µM (active)"}, {"smiles": "COC1=C/C(=C/c2c(N)n3nc(-c4ccc(C)cc4)sc3nc2=O)C=CC1=O", "Potency": "20.6 µM (active)"}, {"smiles": "N#CC1=C(N)Oc2cc(N)ccc2C1c1ccccc1", "note": "(stereo unspecified)", "Potency": "15.8 µM (active)"}, {"smiles": "O=C(Cc1ccccc1)NCc1ccc(-n2cccc2)cc1", "Potency": "1.4 µM (active)"}, {"smiles": "CC1(C)Cc2c(sc3ncnc(NNC(=S)NCc4ccccc4)c23)CO1", "Potency": "12.5 µM (active)"}, {"smiles": "Cc1ccc(/C=N/NC(=O)c2cc(-c3ccccc3)nc3ccccc23)o1", "Potency": "19.8 µM (active)"}, {"smiles": "COc1cc(OC)cc(C(=O)N/N=C/c2ccc(OC)c(COc3ccc4ccccc4c3)c2)c1", "Potency": "15.8 µM (active)"}, {"smiles": "CCNC(=S)N/N=C(\\C)c1ccc(N2CCOCC2)cc1", "max response": "-8.21% (inactive)"}, {"smiles": "CCCN1C(=O)C(Cc2nc3ccccc3c(=O)n2CC)c2cc(Br)ccc21", "note": "(stereo unspecified)", "max response": "11.6% (inactive)"}, {"smiles": "CCOc1ccc(CN2C(=O)c3ccccc3Sc3ccc(C(=O)O)cc32)cc1", "Potency": "4.61 µM (active)"}, {"smiles": "CCOc1ccc(N(C)c2ccc(/C=C3/SC(=S)NC3=O)cc2)cc1", "Potency": "15.8 µM (active)"}, {"smiles": "Nc1c(C(=O)N/N=C/c2cccnc2)oc2nc(-c3ccccc3)cc(-c3ccco3)c12", "Potency": "8.2 µM (active)"}, {"smiles": "CC(C)OC(=O)c1ccc(NCc2cc(O)ccc2O)cc1Cl", "max response": "-19.4% (inactive)"}, {"smiles": "c1ccc(-c2cccc(-c3ccccn3)n2)nc1", "max response": "-27.5% (inactive)"}, {"smiles": "C=CCNC(=S)N/N=C(\\C)c1ccc(OC)cc1", "max response": "-1.31% (inactive)"}, {"smiles": "O=C1CSC(=S)N1Cc1cccnc1", "Potency": "4.11 µM (active)"}, {"smiles": "O=C(OCC12CC3CC(CC(C3)C1)C2)c1ccc(NCc2cc(O)ccc2O)cc1", "max response": "39.2% (inactive)"}, {"smiles": "Cc1cc(C(=O)N/N=C/c2ccc(C)o2)c2ccccc2n1", "Potency": "4.98 µM (active)"}, {"smiles": "CN(C)c1ccc(/C=C(/C#N)C(=O)Nc2nc3c(s2)CCN(Cc2ccccc2)C3)cc1", "Potency": "0.444 µM (active)"}, {"smiles": "COc1ccccc1C(=O)N1CCN(c2cccc(Cl)c2)CC1", "Potency": "1.4 µM (active)"}, {"smiles": "C[C@@H]1O[C@@H](O[C@@H]2C(=O)c3c(O)cc(O)cc3O[C@H]2c2ccc(O)c(O)c2)[C@H](O)[C@H](O)[C@H]1O", "max response": "-0.692% (inactive)"}, {"smiles": "Cc1ccnc(NC(=S)NC(=O)/C=C/c2ccco2)c1", "Potency": "6.27 µM (active)"}, {"smiles": "COc1cc(/C=C2\\SC(=S)N(Nc3ncc(C(F)(F)F)cc3Cl)C2=O)ccc1O", "Potency": "20.6 µM (active)"}, {"smiles": "O=C1NC(c2ccc(Br)cc2)Nc2ccccc21", "note": "(stereo unspecified)", "Potency": "17.7 µM (active)"}, {"smiles": "COc1ccc(N/C=C/C(=O)c2cc(OC)c(OC)c(OC)c2)cc1", "Potency": "0.886 µM (active)"}, {"smiles": "Cc1ccc(/C=N/NC(=O)c2cc(C)oc2C)cc1", "Potency": "9.94 µM (active)"}, {"smiles": "CCOc1ccccc1C(=O)Nc1ccsc1C(=O)OC", "Potency": "2.5 µM (active)"}, {"smiles": "C[n+]1cc(C(=O)N2CCCCC2)ccc1/C=C/c1c[nH]c2ccccc12", "Potency": "17.7 µM (active)"}, {"smiles": "CCOC(=O)c1ccc(/C=C2/C=C(c3ccccc3)N(c3ccc(Cl)c(C(=O)O)c3)C2=O)cc1", "Potency": "20.6 µM (active)"}, {"smiles": "CCOC(=O)c1ccc(NC(=O)CSc2nc(-c3ccc(F)cc3)cc(C(F)(F)F)c2C#N)cc1", "Potency": "9.2 µM (active)"}, {"smiles": "O=C(/C=C/c1ccc([N+](=O)[O-])o1)NNC(=O)c1ccc(F)cc1", "Potency": "7.9 µM (active)"}, {"smiles": "Cc1cc(C)cc(C(=O)N2CC(=O)Nc3ccccc32)c1", "Potency": "0.704 µM (active)"}, {"smiles": "CN(NC(=O)c1ccccc1)c1nc2ccccc2nc1C(F)(F)F", "Potency": "3.53 µM (active)"}, {"smiles": "Cc1cc(/C=C2\\SC(=S)N(Cc3ccco3)C2=O)c(C)n1-c1cccnc1", "Potency": "9.2 µM (active)"}, {"smiles": "CNc1cncc(-c2cc(C)c(O)c(C)c2)n1", "Potency": "4.98 µM (active)"}, {"smiles": "CCCCN(C(=O)c1ccc([N+](=O)[O-])s1)c1c(N)n(CCCC)c(=O)[nH]c1=O", "max response": "-2.12% (inactive)"}, {"smiles": "CCN(CC)c1ccc(/C=C(/C#N)c2nc3ccccc3[nH]2)c(OC(C)C)c1", "max response": "42% (inactive)"}, {"smiles": "Cc1cc(N/N=C/c2ccc([N+](=O)[O-])o2)nc2ccccc12", "Potency": "23.1 µM (active)"}, {"smiles": "O=C(O)CSc1c2ccccc2cc2ccccc12", "max response": "-3.73% (inactive)"}, {"smiles": "COc1cc(/C=C/C(=O)c2ccc3c(c2)OCCO3)cc(Br)c1OCC(=O)N(C)C", "Potency": "14 µM (active)"}, {"smiles": "CCN(CC)c1ccc(/C=C/C(=O)c2ccc(Br)cc2)cc1", "max response": "26.9% (inactive)"}, {"smiles": "Cc1ccc(NC(=O)C(=Cc2ccc(C(=O)O)cc2)C(=O)Nc2ccc(C)cc2C)c(C)c1", "Potency": "7.04 µM (active)"}, {"smiles": "NC(=S)N/N=C/c1cccc(O)c1O", "max response": "3.32% (inactive)"}, {"smiles": "COc1ccc(-n2c(O)c(/C=N/NS(=O)(=O)c3cccc([N+](=O)[O-])c3)c3ccccc3c2=O)cc1OC", "Potency": "12.5 µM (active)"}, {"smiles": "C=C(/C=C/c1ccc(N(C)C)cc1)c1nc2ccccc2s1", "Potency": "16.4 µM (active)"}, {"smiles": "COC(=O)C1C2CC3c4[nH]c5cc(OC)ccc5c4CCN3CC2CC(OC(=O)CC(C)=O)C1OC", "note": "(stereo unspecified)", "Potency": "20.6 µM (active)"}, {"smiles": "CCCC1=[N+](CC(=O)c2ccc(Br)cc2)CCn2cccc21", "max response": "-25.2% (inactive)"}, {"smiles": "CN(C)c1ccc(/C=C/c2ccnc3cc(Cl)ccc23)cc1", "Potency": "8.2 µM (active)"}, {"smiles": "O=C(Nc1nc(NC(=O)c2ccco2)n(-c2ccccc2)n1)c1ccccc1", "max response": "-0.0667% (inactive)"}, {"smiles": "Cc1c(Cl)cccc1-c1ccc(/C=C(\\C#N)c2nc3ccccc3[nH]2)o1", "Potency": "10.3 µM (active)"}, {"smiles": "CCCOc1ccccc1C1CC(=O)NC2=C1C(=O)CCC2", "note": "(stereo unspecified)", "Potency": "6.27 µM (active)"}, {"smiles": "CCOC(=O)c1cc(-c2ccccc2)sc1NC(=S)Nc1cc(C)ccn1", "Potency": "18.4 µM (active)"}, {"smiles": "CC(=O)N1CCc2c(sc(NC(=O)CSc3ccccc3)c2-c2nc3ccccc3s2)C1", "Potency": "29.1 µM (active)"}, {"smiles": "COCCCN(C(C)=O)c1nc(-c2ccc(OC)cc2)cs1", "Potency": "14 µM (active)"}, {"smiles": "Cc1ccc(C=NNC(=O)c2cc(-c3cccnc3)nc3ccccc23)o1", "Potency": "15.8 µM (active)"}, {"smiles": "Cc1ccc2c(c1)C=CC(C#N)N2C(=O)c1ccccc1", "note": "(stereo unspecified)", "Potency": "4.98 µM (active)"}, {"smiles": "CCOC(=O)N1CCN(c2c(NCc3ccc(F)cc3)c(=O)c2=O)CC1", "Potency": "14 µM (active)"}, {"smiles": "O=S(=O)(Nc1nc2ccccc2nc1OCC(F)(F)F)c1cccs1", "max response": "-0.0016% (inactive)"}, {"smiles": "COc1ccc(S(=O)(=O)Nc2cc(Sc3ncn[nH]3)c(O)c3ccccc23)cc1", "max response": "-11.5% (inactive)"}, {"smiles": "CC(C)CC[n+]1ccccc1/C=C/c1ccc(N(C)C)cc1", "Potency": "16.4 µM (active)"}, {"smiles": "COc1ccc(-c2ccc3c(c2)S(=O)(=O)c2cccc(C(=O)NCCOc4ccccc4)c2C3=O)cc1OC", "Potency": "14 µM (active)"}, {"smiles": "Cc1ccc(C(=O)N/C(=C/c2ccc(-c3ccc([N+](=O)[O-])cc3)o2)C(=O)NCCCN(C)C)cc1", "Potency": "15.8 µM (active)"}, {"smiles": "C=CCn1cc(/C=C/c2cc[n+](C)cc2)c2ccccc21", "Potency": "0.886 µM (active)"}, {"smiles": "CCOc1ccc(S(=O)(=O)N(CC(=O)N/N=C/c2ccc(-c3ccc([N+](=O)[O-])cc3)o2)c2ccccc2)cc1", "Potency": "11.2 µM (active)"}]}]}
